# Screens from PubChem.
# Rows were chosen to be rich in hits. Some 15% of all compounds tested hit in one or more screens of this group.
# Sm TGR inh – blocks Schistosoma mansoni thioredoxin glutathione reductase | purified TGR, DTNB reduction, TNB absorbance 405 nm | AID 485364 | Q962Y6 | 360,000 compounds, 3% hits | Potency, µM (titrated, usually from 114 µM), for the others: at the top dose activity change, negative = inhibition, actives largely listed as inhibitors; also: potency is read from the fitted curve at half-maximal effect; % is scaled to controls: 0 for no effect and ±100 for the full control effect; nearly all actives have a fitted effect of over 60% in size
#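 Kinetic colorimetric format: TGR-catalysed, NADPH-driven DTNB reduction monitored via TNB absorbance. Enzyme dispensed at 20 nM; compound exposure 15 min at room temperature before reaction start.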
# Pf growth 48h – inhibits P. falciparum growth in the first generation, 48 h; P. falciparum luciferase growth in erythrocytes, 48 h; Potency, µM (highest dose often 28.7 µM), inactives show top-dose activity change, negative = inhibition, hits mostly inhibitors; 310,000 compounds, 5.9% hits; also: potency is read from the fitted curve at half-maximal effect; % is scaled to controls: 0 for no effect and ±100 for the full control effect
#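 Firefly luciferase activity from engineered P. falciparum reports growth; inhibitors lower the luminescent signal. Cultures contained 2% hematocrit erythrocytes at 0.1% final parasitemia.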
# SARS PLP yeast – blocks SARS-CoV papain-like protease in a yeast assay. S. cerevisiae expressing SARS-CoV PLpro, growth rescue. Potency, µM (doses to about 32.9 µM), without a hit: at the highest dose activity, positive = growth rescue, usual class: activators. 330,000 compounds, 0.19% hits. AID 485353; calls by dose curve; also: potency is read from the fitted curve at half-maximal effect; 0% is about no effect; nearly all actives have a fitted effect of over 55% in size
# HCV inh – inhibitors of hepatitis C virus infection | Potency, µM (highest dose often 41.8 µM), without a hit: at the top dose activity change, negative = inhibition, hits mostly inhibitors | 340,000 compounds, 3.4% hits | Huh7.5.1 HCVcc-Cre infection, luciferase reporter, 44 h | AID 651820; also: potency is read from the fitted curve at half-maximal effect; % is scaled to controls: 0 for no effect and ±100 for the full control effect
#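 Cells (1,000/well) were plated 4 h before compound, then infected with HCVcc-Cre virus (~0.5 moi). After 44 h further culture, infection was read as luciferase luminescence following a 15 min substrate incubation at room temperature.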
# HCMV inh – inhibitors of human cytomegalovirus; AID 1259415; activity change, negative = inhibition, % at 57.5 µM; HFF cells, HCMV-luciferase reporter, 72 h; hits give low values; 410,000 compounds, 4.5% hits; in the data active = activity change below about -60%; inconclusive = no clear call, values can overlap the other calls; inactive = above about -39%; also: % is scaled to controls: 0 for no effect and ±100 for the full control effect
#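 Steps: HFFs plated, 16 h 37C; compounds added; HCMV-luciferase added to MOI 1 PFU/cell; 72 h 37C; OneGlo reagent, 5 min room temperature; luminescence read, normalized to controls.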
# Pf growth 96h – P. falciparum growth inhibition at 96 hours; P. falciparum luciferase reporter growth, 96 h; Potency, µM (titrated, usually from 28.7 µM), for the others: at the highest dose activity change, negative = inhibition, most hits filed as inhibitors; 320,000 compounds, 6.9% hits; AID 504834; also: potency is read from the fitted curve at half-maximal effect; % is scaled to controls: 0 for no effect and ±100 for the full control effect
#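 P. falciparum expressing integrated firefly luciferase, in erythrocytes at 2% hematocrit, 0.05% parasitemia, incubated with compounds 96 h at 37 C, 5% CO2. Growth inhibition read as loss of luminescence; two-generation exposure targets delayed-death apicoplast inhibitors.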
# Active calls of the source: *; u = inconclusive; x = not tested or not shown; [ ] = remark or other dose. Unless noted, calls follow the shape of the dose curve; as a rule, active = well fitted curve in the direction sought with a large enough effect; inconclusive = small, poorly fitted or top-dose-only effect, or another doubt; inactive = no such curve, though single readings can be large; an effect the other way counts as inactive or inconclusive.
SMILES,Sm TGR inh,Pf growth 48h,SARS PLP yeast,HCV inh,HCMV inh,Pf growth 96h
CC(C)C(C(=O)N1CCOCC1)N1C(=O)c2ccccc2C1=O (stereo unspecified),u,12%,0%,-3%,15,10µM*
N#CCC(=O)N1CCN(C=O)CC1,-10%,3%,1%,6%,3,43%
CCN=C1NN=C(c2cc(C)n(Cc3ccco3)c2C)CS1,-16%,-45%,3%,-23%,-84*,-27%
COc1ccc(-c2noc(N3CCC(C(=O)Nc4ccc(C)c(F)c4)CC3)n2)cc1OC,9%,x,x,x,-14,x
COc1ccc(OC)c(-n2cnc3cc(C(=O)NCCc4ccccc4)ccc32)c1,8%,x,x,x,22,x
CCOC(=O)c1c(NC(=O)C2=C(C)NC(=S)NC2c2ccc(C)cc2)sc(C)c1C (stereo unspecified),1%,12µM*,11%,10µM*,49,u
O=C(CSc1nc2ccccc2c(=O)n1-c1ccccc1Cl)NC1CCS(=O)(=O)C1 (stereo unspecified),0%,u,13%,7%,-9,10µM*
COc1ccccc1OCC(=O)Nc1nonc1NC(=O)COc1ccccc1OC,-9%,u,15%,15%,3,u
Cc1cc(C)c(OCC(=O)NCCCn2nc(C)cc2C)c(C)c1,-4%,u,-2%,-12%,-10,u
COC(=O)CCCC1=CC2=C(c3ccccc3)C(=O)C(C)(OC(=O)C3CCCC3)C(=O)C2=CN1c1ccccc1 (stereo unspecified),-15%,u,1%,4%,30,u
CCCN1C(=O)C[C@H](S(=O)(=O)c2ccccc2)[C@H]1c1ccc(C#N)cc1,x,x,x,x,-19,x
Nc1nc(-c2cccs2)c(CC(=O)O)s1,40µM*,-5%,0%,5%,-19,23%
O=C(Cn1ncc2c1-c1ccccc1OC2)N1CCN(Cc2ccc3c(c2)OCO3)CC1,-26%,x,-1%,-20%,-24,4.7µM*
CCn1c2ccccc2c2cc(NC(=O)Cc3ccc(S(=O)(=O)N4CCOCC4)s3)ccc21,-1%,u,-3%,u,-11,x
N#Cc1ccsc1NC(=O)C1CCN(C(=O)c2ccc(Cl)cc2)CC1,u,-7%,-6%,-13%,1,-14%
COC(=O)COc1ccc(C2Nc3c(Cl)ccc(C(=O)O)c3C3C=CCC32)cc1 (stereo unspecified),3.5µM*,-26%,0%,-2%,-75*,u
COc1ccc(NC(=O)/C=C/c2cc(Br)ccc2OC)cc1,-22%,-5%,0%,u,-29,18%
COc1ccc(CCNC(=O)C2CC(=O)N(C3CCCCCCC3)C2)cc1OC (stereo unspecified),13%,u,3%,23%,61,u
Cc1cc(C)nc(NCc2ccc(Cl)cc2)n1,27%,u,1%,7%,-15,0%
CCc1ccc(S(=O)(=O)NCCc2cn3ccsc3n2)cc1,-6%,x,x,x,u,x
O=C(c1cc(S(=O)(=O)N2CCOCC2)ccc1Cl)N1CCC(Cc2ccccc2)CC1,-7%,u,-5%,-18%[8.37 µM],-2,u
O=C(NC1CCCCC1)C(c1cccnc1)N(C(=O)CCl)c1ccc(F)cc1 (stereo unspecified),-5%,u,28%,1.1µM*,-99*,-1%
CC12CCC=CC1=C(C=O)C1C2CCC2(C)C(O)CCC12 (stereo unspecified),x,x,x,-29%,u,x
COCc1cc(N2CCCCC2)nc(-c2ccccc2)n1,0%,1%,-3%,5.6µM*,u,-1%
Cc1ccc(C)c(N2CCN(CCCNC(=O)CCC(=O)N3CCOc4ccc(Cl)cc43)CC2)c1,-2%,u,-2%,x,-83*,13%
SMILES,Sm TGR inh,Pf growth 48h,SARS PLP yeast,HCV inh,HCMV inh,Pf growth 96h
OC(c1ccccc1)c1ncc(-c2cccc(OCc3ccccc3)c2)[nH]1 (stereo unspecified),x,x,x,x,18,x
Cc1ccc(S(=O)(=O)NCCCCCCNS(=O)(=O)c2ccc(C)cc2)cc1,x,x,x,x,-12,x
O=C(OCC(=O)N1CCOCC1)c1cc(-c2ccccc2)nc2ccccc12,x,x,-1%,-15%,-21,x
Cc1nc2c(sc3nc4c(cc32)COC(C)(C)C4)c(=O)n1CC(=O)NCc1ccco1,40µM*,125%,-1%,-3%,17,u
CCOC(=O)c1ccc(N2C(=O)c3n[nH]c(-c4cccs4)c3C2c2ccc(CC)cc2)cc1 (stereo unspecified),12%,x,x,x,-99*,x
Cc1[nH]n(-c2ccccc2)c(=O)c1C(C[N+](=O)[O-])c1ccc(Cl)cc1 (stereo unspecified),1.6µM*,-13%,-62%,3%,u,u
O=C(NCCCN1CCN(CCCNC(=O)c2cccc(Cl)c2)CC1)c1cccc(Cl)c1,-1%,u,-2%,u,2,12µM*
COc1cc(OC)cc(C(=O)O/N=C(\N)c2cccc(C)c2)c1,-7%,u,0%,11µM*,46,7%
CC(C)CNC(=O)c1cc2nc(C3CC3)cc(C(F)(F)F)n2n1,x,x,x,7.9µM*,-19,x
COc1ccc(NC(=S)Nc2ccc3nccnc3c2)cc1,32µM*,44%,-8%,-3%,-7,u
COC(=O)C1(C)NC(c2cccc(C)c2)C2C(=O)N(c3ccccc3)C(=O)C21 (stereo unspecified),x,x,x,x,-2,x
CCOC(=O)/C(C#N)=C/c1ccc(OC)c(OC)c1,6%,8%,-4%,11%,-7,x
CCN1CCN(c2ccc(Nc3ccnc4ccccc34)cc2)CC1,-1%,0.66µM*,2%,11µM*,u,u
COc1ccc(NC(=S)Nc2cccc3ccccc23)cc1OC,-1%,u,16%,-22%,-9,u
CC(CC12CC3CC(CC(C3)C1)C2)NCc1ccccc1O (stereo unspecified),1%,u,1%,u,-19,9.3µM*
Nc1sc2c(c1C(=O)NC1CCS(=O)(=O)C1)CCCC2 (stereo unspecified),22µM*,-7%,0%,u,15,-19%
CCCC(=O)Nc1ccc(Cl)c(NC(=O)c2ccc([N+](=O)[O-])cc2Cl)c1,-3%,25%,-17%,u,-37,u
CCOC(=O)c1ccc(N2C(=O)c3n[nH]c(-c4cccs4)c3C2c2ccc(OCC)cc2)cc1 (stereo unspecified),5%,x,x,x,-105*,x
COC(=O)[C@]1(Cc2ccccc2)N[C@H](c2ccc(-c3ccccc3)cc2)[C@@H]2C(=O)N(C)C(=O)[C@@H]21,-31%,u,-5%,u,8,u
CCOc1ccc(CCNC(=O)/C=C/c2ccco2)cc1OCC,6.3µM*,-12%,0%,u,-6,u
